Data on 6 sequences can be found in paper PMC11574364.

Targets include RBMY1A1 / RBMY1B (Homo sapiens, UniProt P0DJD3); SRSF10 (Homo sapiens, UniProt O75494); PKR(1-2) (Homo sapiens, UniProt P19525); DDX9(1)/DHX9 (Homo sapiens, UniProt Q08211); hnRNP E1(1-2) (Homo sapiens, UniProt Q15365); DDX9(2)/DHX9 (Homo sapiens, UniProt Q08211).
What all share (test): protein domain microarray probed with biotinylated miRNA; Domain array: 20 mM Tris-HCl pH 7.4, 200 mM KCl, 0.2 mM EDTA, 0.05% NP40, 2 ug/ul heparin, overnight 4 C. ORF array: PBS pH 7.0 with RNase inhibitor, 100 ng RNA; high values mean tight binding
Conditions in all cases: ssRNA

The next assay has as its target T1, PPRC1 (Homo sapiens, UniProt Q5VV67).
T1 sequence: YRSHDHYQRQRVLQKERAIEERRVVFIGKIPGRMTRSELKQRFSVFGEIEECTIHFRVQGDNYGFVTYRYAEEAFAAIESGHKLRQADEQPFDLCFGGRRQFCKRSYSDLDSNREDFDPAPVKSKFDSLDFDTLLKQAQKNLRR

A further assay concerns the target T2, RBM26(1) (Homo sapiens, UniProt Q5T8P6).
T2 sequence: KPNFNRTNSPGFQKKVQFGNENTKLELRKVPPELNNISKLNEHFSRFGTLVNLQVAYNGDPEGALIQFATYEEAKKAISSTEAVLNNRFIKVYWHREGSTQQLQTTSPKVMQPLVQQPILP

The next assay concerns the target T3, TIA1 (Homo sapiens, UniProt P31483).
T3 sequence: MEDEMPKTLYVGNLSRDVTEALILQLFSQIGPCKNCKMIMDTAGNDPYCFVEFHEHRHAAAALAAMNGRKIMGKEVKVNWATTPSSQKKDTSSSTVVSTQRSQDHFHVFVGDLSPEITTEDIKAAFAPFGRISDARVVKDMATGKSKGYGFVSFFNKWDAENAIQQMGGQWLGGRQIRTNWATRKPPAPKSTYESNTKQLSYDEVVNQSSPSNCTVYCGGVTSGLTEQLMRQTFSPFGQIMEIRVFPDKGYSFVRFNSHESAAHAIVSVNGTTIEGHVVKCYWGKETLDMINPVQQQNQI

The next assay addresses T4, SETD1B (Homo sapiens, UniProt Q9UPS6).
T4 sequence: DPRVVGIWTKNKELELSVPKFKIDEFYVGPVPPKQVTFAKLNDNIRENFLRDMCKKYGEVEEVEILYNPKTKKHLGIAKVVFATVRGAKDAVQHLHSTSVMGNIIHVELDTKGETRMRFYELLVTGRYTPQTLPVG

The target in another assay is T5, ADAR(2) (Homo sapiens, UniProt P55265).
T5 sequence: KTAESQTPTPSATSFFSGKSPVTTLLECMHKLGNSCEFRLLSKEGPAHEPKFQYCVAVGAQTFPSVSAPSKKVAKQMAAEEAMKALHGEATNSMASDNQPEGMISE

The target in another assay is T6, RBM33 (Homo sapiens, UniProt Q96EV2).
T6 sequence: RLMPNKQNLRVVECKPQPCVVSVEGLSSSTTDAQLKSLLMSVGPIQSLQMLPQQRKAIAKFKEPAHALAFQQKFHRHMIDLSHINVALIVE

For a further assay, the target named is T7, TIAL1 (Homo sapiens, UniProt Q01085).
T7 sequence: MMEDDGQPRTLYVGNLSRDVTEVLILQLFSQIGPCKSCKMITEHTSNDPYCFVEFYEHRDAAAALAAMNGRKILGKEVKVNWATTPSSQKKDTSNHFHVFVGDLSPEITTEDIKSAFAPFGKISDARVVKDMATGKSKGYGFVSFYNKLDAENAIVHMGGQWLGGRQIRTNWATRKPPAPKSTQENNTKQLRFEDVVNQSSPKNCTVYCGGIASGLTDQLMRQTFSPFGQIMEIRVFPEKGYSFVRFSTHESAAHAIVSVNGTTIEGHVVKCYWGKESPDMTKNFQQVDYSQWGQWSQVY

The target of a further assay is T8, RNPS1 (Homo sapiens, UniProt Q15287).
T8 sequence: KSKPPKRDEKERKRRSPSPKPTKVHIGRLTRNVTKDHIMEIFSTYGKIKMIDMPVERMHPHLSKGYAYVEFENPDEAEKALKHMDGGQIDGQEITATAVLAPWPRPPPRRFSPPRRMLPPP

Another assay deals with T9, SHARP(1) (Homo sapiens, UniProt Q96T58).
T9 sequence: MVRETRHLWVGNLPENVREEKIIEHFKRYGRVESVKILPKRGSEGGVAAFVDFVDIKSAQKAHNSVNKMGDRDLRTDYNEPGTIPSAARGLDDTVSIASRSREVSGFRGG

The target in the next assay is T10, RBMX2 (Homo sapiens, UniProt Q9Y388).
T10 sequence: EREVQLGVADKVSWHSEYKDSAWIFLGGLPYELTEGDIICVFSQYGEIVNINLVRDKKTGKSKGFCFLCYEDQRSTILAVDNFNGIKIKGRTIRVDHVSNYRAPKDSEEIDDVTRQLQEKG

A further assay addresses T11, RDM1 (Homo sapiens, UniProt Q8NG50).
T11 sequence: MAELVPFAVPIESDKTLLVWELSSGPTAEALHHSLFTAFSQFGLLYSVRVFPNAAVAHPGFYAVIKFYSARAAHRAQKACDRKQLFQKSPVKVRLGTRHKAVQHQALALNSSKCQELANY

The target of the next assay is T12, SHARP(2-4) (Homo sapiens, UniProt Q96T58).
T12 sequence: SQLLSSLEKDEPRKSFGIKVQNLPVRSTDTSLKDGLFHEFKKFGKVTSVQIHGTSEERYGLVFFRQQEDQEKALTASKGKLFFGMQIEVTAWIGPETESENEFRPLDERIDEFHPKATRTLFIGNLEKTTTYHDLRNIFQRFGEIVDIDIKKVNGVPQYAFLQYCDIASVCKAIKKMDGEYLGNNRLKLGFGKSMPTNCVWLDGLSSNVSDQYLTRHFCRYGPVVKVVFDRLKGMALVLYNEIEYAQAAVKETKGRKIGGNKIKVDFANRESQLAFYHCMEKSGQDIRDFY

The target in the next assay is T13, ZNF638 (Homo sapiens, UniProt Q14966).
T13 sequence: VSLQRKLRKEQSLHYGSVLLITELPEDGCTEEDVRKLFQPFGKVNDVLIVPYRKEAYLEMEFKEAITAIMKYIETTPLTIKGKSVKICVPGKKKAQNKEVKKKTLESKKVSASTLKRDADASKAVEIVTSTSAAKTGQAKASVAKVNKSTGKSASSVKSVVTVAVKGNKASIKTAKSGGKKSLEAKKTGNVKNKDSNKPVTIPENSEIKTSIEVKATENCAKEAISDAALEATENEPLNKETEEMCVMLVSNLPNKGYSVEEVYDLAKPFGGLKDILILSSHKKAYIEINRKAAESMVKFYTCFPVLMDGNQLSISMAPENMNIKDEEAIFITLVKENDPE

For a further assay, the target named is T14, ADAR(3) (Homo sapiens, UniProt P55265).
T14 sequence: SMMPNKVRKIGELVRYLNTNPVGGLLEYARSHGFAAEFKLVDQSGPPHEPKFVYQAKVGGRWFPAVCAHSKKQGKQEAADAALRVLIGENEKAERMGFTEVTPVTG

SRSF10, sequence (O75494 1-120): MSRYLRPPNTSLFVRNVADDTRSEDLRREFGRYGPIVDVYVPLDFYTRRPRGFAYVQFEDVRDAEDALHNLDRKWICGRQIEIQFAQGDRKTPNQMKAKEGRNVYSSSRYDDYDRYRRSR
DDX9(1)/DHX9, sequence (Q08211 1-89): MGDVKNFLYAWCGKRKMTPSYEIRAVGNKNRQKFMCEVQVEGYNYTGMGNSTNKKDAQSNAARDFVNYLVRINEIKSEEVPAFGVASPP
RBMY1A1 / RBMY1B, sequence (P0DJD3 1-110): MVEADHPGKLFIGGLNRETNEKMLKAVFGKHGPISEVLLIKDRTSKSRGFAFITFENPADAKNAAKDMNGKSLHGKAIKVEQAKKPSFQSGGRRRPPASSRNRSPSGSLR
hnRNP E1(1-2), sequence (Q15365 1-183): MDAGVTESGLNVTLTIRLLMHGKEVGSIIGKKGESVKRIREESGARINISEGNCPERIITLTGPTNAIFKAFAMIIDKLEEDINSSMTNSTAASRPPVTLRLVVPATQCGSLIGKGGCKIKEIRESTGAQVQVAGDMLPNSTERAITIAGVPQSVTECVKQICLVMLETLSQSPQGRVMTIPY
PKR(1-2), sequence (P19525 1-186): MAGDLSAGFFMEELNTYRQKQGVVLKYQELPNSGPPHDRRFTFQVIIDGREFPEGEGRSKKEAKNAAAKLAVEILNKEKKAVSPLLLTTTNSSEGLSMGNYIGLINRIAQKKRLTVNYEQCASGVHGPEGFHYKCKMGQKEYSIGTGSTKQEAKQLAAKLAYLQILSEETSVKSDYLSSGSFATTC
DDX9(2)/DHX9, sequence (Q08211 161-271): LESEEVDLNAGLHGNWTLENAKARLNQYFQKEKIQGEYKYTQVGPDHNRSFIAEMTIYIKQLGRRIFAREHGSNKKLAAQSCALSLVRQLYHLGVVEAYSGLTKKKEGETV

Regarding UGAGGUAGUAGGUUGUAUAGUU, the binding signal came out at 24.9 ± 1.13 fluorescence intensity with PPRC1; 395 ± 44.7 fluorescence intensity in the assay with RBM26(1); 584.8 ± 5.47 fluorescence intensity with TIA1; 21.4 ± 1.84 fluorescence intensity in the assay with SETD1B; 21.92 ± 0.0141 fluorescence intensity in the assay with ADAR(2); 24.2 ± 0.735 fluorescence intensity with RBM33. For the same sequence, the binding signal with TIAL1 was 437 ± 10.1 fluorescence intensity; with RNPS1, 45.1 ± 1.35 fluorescence intensity; in the assay with RBMY1A1 / RBMY1B it was 754 ± 30.5 fluorescence intensity; in the assay with SHARP(1) it was 63 ± 1.09 fluorescence intensity; with RBMX2, 34.7 ± 8.67 fluorescence intensity; in the assay with RDM1 it was 46.4 ± 1.9 fluorescence intensity. The binding signal stood at 138 ± 34.1 fluorescence intensity with SHARP(2-4) and 91 ± 3.12 fluorescence intensity with SRSF10.
Take UGAGGUAGUAGGUUGUAUGGUU: the binding signal was 134 ± 3.36 fluorescence intensity with PPRC1; 1460 ± 57.5 fluorescence intensity with RBM26(1); 38.3 ± 1.35 fluorescence intensity with ZNF638; 28.7 ± 2.65 fluorescence intensity in the assay with PKR(1-2); 1030 ± 40.8 fluorescence intensity in the assay with TIA1; 30.3 ± 3.34 fluorescence intensity with ADAR(3). Further, the binding signal with DDX9(1)/DHX9 was 49.7 ± 9.25 fluorescence intensity; with SETD1B it was 22.4 ± 0.396 fluorescence intensity; with ADAR(2), 22.7 ± 0.559 fluorescence intensity; with RBM33, 40.1 ± 0.601 fluorescence intensity; with hnRNP E1(1-2) it was 26.7 ± 0.438 fluorescence intensity; with TIAL1, 789 ± 12.4 fluorescence intensity. Also, the binding signal came to 294 ± 40.2 fluorescence intensity with RNPS1; 1403 ± 13.2 fluorescence intensity with RBMY1A1 / RBMY1B; 702.32 ± 0.332 fluorescence intensity with SHARP(1); 69.6 ± 0.757 fluorescence intensity with RBMX2; 232 ± 12 fluorescence intensity in the assay with RDM1; 710 ± 31.7 fluorescence intensity in the assay with SHARP(2-4). Also, the binding signal with SRSF10 was 375 ± 21.5 fluorescence intensity; with DDX9(2)/DHX9, 44.6 ± 4.16 fluorescence intensity.
As for UAGCUUAUCAGACUGAUGUUGA, the binding signal with RBM26(1) is 31 ± 1.68 fluorescence intensity; in the assay with TIA1, 631 ± 33.9 fluorescence intensity; with ADAR(2), 23.2 ± 3.02 fluorescence intensity; in the assay with TIAL1 it was 684 ± 18.7 fluorescence intensity; with RBMY1A1 / RBMY1B, 602 ± 35.9 fluorescence intensity; in the assay with SHARP(1) it was 32 ± 6.87 fluorescence intensity. Further, the binding signal is 21.4 ± 3.97 fluorescence intensity with RBMX2, 21.8 ± 0.523 fluorescence intensity in the assay with RDM1, 705 ± 41.5 fluorescence intensity with SHARP(2-4) and 33.4 ± 2.35 fluorescence intensity with SRSF10.
On to CAGUGCAAUGAUGAAAGGGCAU, for which the binding signal with PPRC1 came out at 43 ± 4.72 fluorescence intensity; with RBM26(1), 478 ± 6.75 fluorescence intensity; with ZNF638, 33.6 ± 1.92 fluorescence intensity; in the assay with TIA1, 537.8 ± 3.27 fluorescence intensity; with ADAR(2), 22 ± 1.29 fluorescence intensity; in the assay with RBM33 it was 26.1 ± 1.95 fluorescence intensity. The binding signal in the assay with hnRNP E1(1-2) came out at 26.8 ± 0.919 fluorescence intensity; with TIAL1, 523 ± 28 fluorescence intensity; with RNPS1, 160 ± 25.6 fluorescence intensity; with RBMY1A1 / RBMY1B, 1153 ± 5.4 fluorescence intensity; with SHARP(1), 1723 ± 15.7 fluorescence intensity; in the assay with RBMX2, 29.6 ± 4.16 fluorescence intensity. Moreover, the binding signal in the assay with RDM1 was determined as 185 ± 14.8 fluorescence intensity; with SHARP(2-4) it was 630 ± 20.1 fluorescence intensity; with SRSF10, 865.4 ± 6.43 fluorescence intensity; with DDX9(2)/DHX9, 26 ± 1.37 fluorescence intensity.
Regarding UGAGGUAGUAGGUUGUGUGGUU, the binding signal in the assay with PPRC1 turned out to be 155 ± 53.3 fluorescence intensity; with RBM26(1), 1560 ± 215 fluorescence intensity; in the assay with ZNF638, 57.9 ± 2.93 fluorescence intensity; in the assay with PKR(1-2), 53.5 ± 3.56 fluorescence intensity; with TIA1, 871 ± 40.8 fluorescence intensity; in the assay with ADAR(3), 31.8 ± 4.56 fluorescence intensity. Also, the binding signal worked out at 68.5 ± 11.3 fluorescence intensity with DDX9(1)/DHX9; 24.2 ± 1.14 fluorescence intensity in the assay with SETD1B; 22.6 ± 1.85 fluorescence intensity with ADAR(2); 32.8 ± 1.94 fluorescence intensity with RBM33; 34.9 ± 2.48 fluorescence intensity with hnRNP E1(1-2); 740 ± 11.2 fluorescence intensity with TIAL1. For the same sequence, the binding signal was determined as 565 ± 18.8 fluorescence intensity with RNPS1; 1360 ± 32 fluorescence intensity with RBMY1A1 / RBMY1B; 1119.4 ± 0.849 fluorescence intensity with SHARP(1); 111 ± 6.68 fluorescence intensity with RBMX2; 427 ± 12.9 fluorescence intensity with RDM1; 1000 ± 18.8 fluorescence intensity with SHARP(2-4). For the same sequence, the binding signal with SRSF10 is 467 ± 36.1 fluorescence intensity; with DDX9(2)/DHX9 it was 53.91 ± 0.134 fluorescence intensity.
As to AGAGGUAGUAGGUUGCAUAGUU, the binding signal with PPRC1 is 97 ± 3.22 fluorescence intensity; with RBM26(1) it was 1530 ± 59.8 fluorescence intensity; with ZNF638, 29.21 ± 0.262 fluorescence intensity; in the assay with PKR(1-2) it was 24.8 ± 1.68 fluorescence intensity; in the assay with TIA1, 1240 ± 50.7 fluorescence intensity; with ADAR(3), 24.2 ± 0.771 fluorescence intensity. The binding signal with DDX9(1)/DHX9 came out at 29.6 ± 4.33 fluorescence intensity; in the assay with SETD1B it was 20.2 ± 1.15 fluorescence intensity; in the assay with ADAR(2) it was 23.9 ± 0.346 fluorescence intensity; with RBM33, 28.3 ± 2.28 fluorescence intensity; in the assay with hnRNP E1(1-2) it was 27.4 ± 2.06 fluorescence intensity; with TIAL1 it was 1020 ± 13.1 fluorescence intensity. Moreover, the binding signal in the assay with RNPS1 stood at 183 ± 12.6 fluorescence intensity; with RBMY1A1 / RBMY1B it was 2000 ± 49 fluorescence intensity; in the assay with SHARP(1) it was 423 ± 5.21 fluorescence intensity; in the assay with RBMX2, 65.8 ± 17.9 fluorescence intensity; with RDM1 it was 230 ± 20.4 fluorescence intensity; in the assay with SHARP(2-4), 711 ± 17.9 fluorescence intensity. In addition, the figures for the binding signal in the assay with SRSF10 and with DDX9(2)/DHX9 were 422 ± 31.8 fluorescence intensity and 33 ± 2.41 fluorescence intensity, respectively.
